Inconclusive results are not listed. Active and inactive are the calls of the source. Calls follow the shape of the dose curve; as a rule, active = well fitted inhibition curve with a large enough effect; inconclusive = small, poorly fitted or top-dose-only effect; inactive = flat fitted curve, though single readings scatter.
target: Ferritin light chain (Equus caballus) (UniProt P02791); assay: Confirmation Assay for Identification of Novel General Anesthetics; details: apoferritin 1-aminoanthracene fluorescence displacement; also: nearly all actives have a fitted effect of over 40% in size
Sequence (P02791 2-175 limits assumed): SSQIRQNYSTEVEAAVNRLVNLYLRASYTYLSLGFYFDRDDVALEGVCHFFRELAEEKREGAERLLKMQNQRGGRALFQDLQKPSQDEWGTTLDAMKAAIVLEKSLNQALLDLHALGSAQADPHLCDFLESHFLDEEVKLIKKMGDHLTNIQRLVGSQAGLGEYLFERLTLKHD
From the text: Anesthetic development has remained a largely empirical process. There are growing concerns about the cognitive effects of known general anesthetics and acceleration of the onset of neurodegenerative disease. The compounds' toxicity and multiple specific binding targets in the mammalian brain [4] has made them less attractive as drug leads. In this assay, a GABAergic mimetic model system, apoferritin and a profluorescent 1-aminoanthracene ligand (1-AMA), was used to construct a competitive binding assay for identification of novel general anesthetics. The assay was validated for 1-AMA using other known anesthetics, such as isoflurane (CID:3763) and propofol (CID: 4943), [6]. This particular BioAssay is a confirmation of followup compounds from primary screen AID:485281.
[1] S.L. Bianchi, T. Tran, C. Liu, S. Lin, Y. Li, J.M. Keller, R.G. Eckenhoff, and M.F. Eckenhoff, Brain and behavior changes in 12-month-old Tg2576 and nontransgenic mice exposed to anesthetics. Neurobiol Aging 29 (2008) 1002-10.
[2] Z. Xie, Y. Dong, U. Maeda, R.D. Moir, W. Xia, D.J. Culley, G. Crosby, and R.E. Tanzi, The inhalation anesthetic isoflurane induces a vicious cycle of apoptosis and amyloid beta-protein accumulation. J Neurosci 27 (2007) 1247-54.
[3] P. Honegger, and J.M. Matthieu, Selective toxicity of the general anesthetic propofol for GABAergic neurons in rat brain cell cultures. J Neurosci Res 45 (1996) 631-6.
[4] M.F. Eckenhoff, K. Chan, and R.G. Eckenhoff, Multiple specific binding targets for inhaled anesthetics in the mammalian brain. J Pharmacol Exp Ther 300 (2002) 172-9.
[5] C.A. Butts, J. Xi, G. Brannigan, A.A. Saad, S.P. Venkatachalan, R.A. Pearce, M.L. Klein, R.G. Eckenhoff, and I.J. Dmochowski, Identification of a fluorescent general anesthetic, 1-aminoanthracene. Proc Natl Acad Sci U S A 106 (2009) 6501-6.
[6] W.A. Lea, J. Xi, A. Jadhav, L. Lu, C.P. Austin, A. Simeonov, and R.G. Eckenhoff, A high-throughput approach for identification of novel general anesthetics. PLoS One 4 (2009) e7150.
Source: NIH Chemical Genomics Center [NCGC]
Assay Submitter: Roderic Eckenhoff, University of Pennsylvania
Screening Center PI: Christopher P. Austin, NIH
Probe Development: NIH Chemical Genomics Center [NCGC]
Three uL of reagents (free 1-AMA (50% saturated solution of 1-aminoanthracene
in PBS) in columns 3, 4 as negative control and 1-AMA/apoferritin mixture (10 uM horse-spleen apoferritin in 50% saturated 1-aminoanthracene in PBS) in columns 1, 2, 5-48) was dispensed into 1536-well Greiner black assay plates. Compounds (23 nL) were transferred via Kalypsys pintool equipped with 1,536-pin array (10 nL slotted pins, V&P Scientific, San Diego, CA). Titration of the positive control, propofol, were delivered via pin transfer from separate control plates to the 2nd column of each assay plate. The starting concentration of the control, dissolved in DMSO, was at 160 mM, followed by two-fold dilution points in duplicate, for a total of 16 concentrations. The plates were incubated for 10 min at room temperature, and then read on an EnVision HTS multilabel reader (Perkin-Elmer, Waltham, MA) (end point read, 3 min/plate) using Fura2 BFP excitation filter (380 nm, bandwidth 10 nm) and fluorescein emission filter (535 nm, bandwidth 25 nm) set. A LANCE/DELFIA dichroic mirror with a cutoff wavelength at 400 nm was used to maximize signal accuracy and strength. Vehicle-only plates, with DMSO being pin-transferred to the entire column 5-48 compound area, were inserted uniformly at the beginning and the end of each library in order to monitor for and record any shifts in the background. Activity was computed as the normalized fluorescence response relative to free 1-AMA and 1-AMA/apoferritin complex values. Concentration-effect relationships were derived by using curve fitting algorithms developed in-house (http://ncgc.nih.gov/pub/openhts/). […]
Potency is read from the fitted curve at half-maximal effect.

Potency, active:
Nn1cnc2sc3c(c2c1=O)CCC3 31.6 µM, COc1ccccc1-c1cn(C(C)(C)C)nc1C 14.1 µM, O=c1sc2ccccc2c(=O)n1Cc1ccccc1F 8.91 µM, O=C(CSc1nnnn1C1CCCCC1)Nc1nc2c(s1)CCCC2 31.6 µM, Cc1cc(NS(=O)(=O)c2ccccc2)cc(Cl)c1O 11.2 µM, CN(C)c1ccc(C(=S)N2CCCCCC2)cc1 25.1 µM, Cc1ccc(CNc2ccc(CNc3ncn[nH]3)cc2)cc1 20 µM, O=C(c1csc2ccccc12)N1CCCCCC1 31.6 µM, CC1CCCC(C)N1C(=O)CSc1nnnn1Cc1ccccc1 (stereo not given) 8.91 µM, Cc1cc(N2CC(C(=O)Nc3nccs3)CC2=O)ccc1C(C)C (stereo not given) 14.1 µM, O=c1c2c3c(sc2ncn1-n1cccc1)CCCCC3 10 µM, N/C(Cc1ccc(Cl)cc1)=N\OC(=O)c1cccc2ccccc12 8.91 µM, O=C1c2ccsc2SCCN1Cc1ccc(Cl)cc1Cl 15.8 µM, Cc1cccc(Nc2nc(Cl)ncc2F)c1C 28.2 µM, Cc1cc(C)cc(NC(=O)N2CCCCCCC2)c1 6.31 µM, CC(=O)c1cccc(NC(=O)CCC2CCCC2)c1 28.2 µM, Cc1ccc(CNC(=O)c2nnn(-c3cccc(C)c3)c2N)cc1 17.8 µM, CCN1C(=O)N(c2ccc(Cl)cc2)C(C)=CC1(C)C 35.5 µM, Cc1ccc(NCc2ccccc2O)cc1 14.1 µM, CC(=O)c1cccc(NC(=O)CN2C(=O)NC3(CCCCCCC3)C2=O)c1 14.1 µM, N/C(=N\OC(=O)Cc1ccc(-c2ccccc2)cc1)c1ccncc1 31.6 µM, Cc1ccc(C2=NN(CC(=O)NCc3cccs3)C(=O)CC2)cc1 7.08 µM, O=C(CN1N=C(c2ccccc2)CCC1=O)NCc1cccs1 17.8 µM, O=C(COC(=O)CC1CC2CCC1C2)NC(=O)NC1CCCC1 (stereo not given) 15.8 µM, CC(NC(=O)c1ccc(Br)o1)C1CC2CCC1C2 (stereo not given) 8.91 µM, Cc1cc(C)cc(Oc2ccccc2CO)c1 14.1 µM, CCN(CC)c1cccc(OC2=NS(=O)(=O)c3ccccc32)c1 17.8 µM, Nc1nc(SCc2ccc(Cl)cc2)ns1 12.6 µM, COC(=O)c1ccc(/C=N/OCC(=O)NC2CCCCCCC2)cc1 7.94 µM, CCc1ccc(CNC(=O)Cn2nc(-c3ccccc3)ccc2=O)cc1 10 µM, O=S(=O)(Nc1ccc2c(c1)CCC2)c1cccs1 17.8 µM, Cc1ccccc1CSc1nsc(N)n1 17.8 µM, Oc1ccc(NCc2ccc(OCc3ccccc3Cl)cc2)cc1 17.8 µM, Nc1nc(SCC(=O)C23CC4CC(CC(C4)C2)C3)n[nH]1 7.08 µM, O=C1c2ccsc2SCCN1Cc1ccccc1Cl 14.1 µM, Cc1ccc(C(=S)N2CCCCCC2)cc1 28.2 µM, O=C1CCCCCCC1Sc1ccccc1[N+](=O)[O-] (stereo not given) 7.94 µM, Nc1c(C(=O)NCc2ccccc2)nnn1Cc1cccc(Cl)c1 3.98 µM, Cc1cc(S(=O)(=O)NCCc2ccccc2)c(C)s1 15.8 µM, Nc1ccc(C23CC4CC(CC(C4)C2)C3)cc1 7.08 µM

— PubChem BioAssay AID489008 (National Center for Advancing Translational Sciences (NCATS), 2010)
